Measurements from PMC10668032, “Altered binding affinity of SIX1-Q177R correlates with enhanced WNT5A and WNT pathway effector expression in Wilms tumor”.
Whole data set: some 33,000 sequences, median “e-score” near -0.05, cut for the highest 2% near 0.38. The full list was thinned out, with the highest values kept by preference.

Molecular target: T1, SIX1-Q177R homeodomain (human, UniProt Q15475 108-198, Q177R)
T1 sequence: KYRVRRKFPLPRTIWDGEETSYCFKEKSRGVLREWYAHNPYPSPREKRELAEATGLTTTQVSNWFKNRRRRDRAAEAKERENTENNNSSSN
Assay: universal protein binding microarray; Universal all-10-mer PBM (8x60K, AMADID 030236), 300 nM GST-tagged protein, Alexa Fluor 488 anti-GST; buffer, salt, pH and temperature not stated (as in Berger); high values mean tight binding
Conditions: protein: ivt; tags: N-terminal GST; dsDNA, one strand shown
Procedure, shortened: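 Homeodomains carrying a GST tag were produced by in vitro transcription/translation, then quantified by anti-GST western blot against a recombinant GST standard curve. Duplicate applications at 300 nM final concentration were made to universal 'all 10-mer' protein binding microarrays in 8×60K format. The Universal PBM Analysis Suite was used to express binding as 8-mer E-scores.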

Sequence	binding signal [E-score]
ACCCCTCA	0.289 ± 0.021
TTACACAA	0.223 ± 0.0118
TGTCCACA	0.205 ± 0.0326
TCCTAGGA	0.22 ± 0.0107
AAGGGTAT	0.262 ± 0.0281
AGTATCAT	0.259 ± 0.0404
ATCCCTAG	0.154 ± 0.00215
CACCCCTA	0.283 ± 0.00661
CACCCACG	0.275 ± 0.0113
GACACTAC	0.434 ± 0.00877
ATTACACA	0.291 ± 0.00197
AGTGTCTG	0.302 ± 0.0115
AAGAGGTG	0.368 ± 0.00802
GAGTCATA	0.184 ± 0.0258
ACACGTAA	0.323 ± 0.00431
TATTGACA	0.194 ± 0.0479
CCCCCAAC	0.17 ± 0.0237
CACGGATC	0.279 ± 0.0122
GGTGTAGA	0.4728 ± 0.00114
AGTGTAAG	0.415 ± 0.026
ACTACACC	0.4877 ± 0.000997
AGTGACCC	0.234 ± 0.019
TGGAGTAA	0.233 ± 0.068
CACACAGG	0.182 ± 0.0584
ACGTGTTC	0.3144 ± 0.00304

Sequence	binding signal [E-score]
CTGCACAC	0.247 ± 0.0168
GGGGTGGA	0.159 ± 0.0262
CACCGTCC	0.276 ± 0.00535
CACCTTCA	0.241 ± 0.0302
CATGCACC	0.165 ± 0.0266
AAACAACA	0.166 ± 0.016
CGAGTGTA	0.382 ± 0.0327
AAGGGGTC	0.17 ± 0.00583
AGGGATCC	0.212 ± 0.0252
CTAGGACA	0.162 ± 0.0316
CACTGAGG	0.227 ± 0.0197
GTGTGCAA	0.252 ± 0.0153
CCACTTGC	0.163 ± 0.00866
GGGTGTCA	0.4915 ± 0.00277
CACACACG	0.248 ± 0.0453
AGGGTTAC	0.162 ± 0.0418
CGACACTC	0.437 ± 0.00883
AAAGGGTG	0.317 ± 0.00321
CGCATTAC	0.204 ± 0.0114
GTGTAGTA	0.464 ± 0.0137
CACCTTTA	0.223 ± 0.0267
CCCATACA	0.192 ± 0.0397
AACCCCGA	0.232 ± 0.0298
GTGTCAAC	0.443 ± 0.00646
ACTATGCG	0.17 ± 0.0186

Sequence	binding signal [E-score]
CCGTGTTC	0.384 ± 0.0141
AAGGGTGT	0.4645 ± 0.00313
CGGGGATC	0.212 ± 0.00313
ACGTGTGG	0.218 ± 0.0138
GCGTGACA	0.254 ± 0.0158
CTCAGACA	0.189 ± 0.00366
ATGATACC	0.335 ± 0.0146
ACCCGCGT	0.229 ± 0.0104
CACCTCGG	0.269 ± 0.00615
GTCTACAC	0.42 ± 0.0105
CGGGTACG	0.182 ± 0.00752
ACCCCCCT	0.302 ± 0.0219
CCCCGTGC	0.244 ± 0.0265
ACACATAT	0.239 ± 0.0295
CCCACCAC	0.158 ± 0.0233
GGCTACAC	0.4245 ± 0.0031
GCGTGATA	0.173 ± 0.0569
GAGTGTCA	0.45 ± 0.0122
CAGACACA	0.19 ± 0.0525
ACGCCGAT	0.152 ± 0.0158
AAGTGTAC	0.391 ± 0.0232
ATTATACA	0.165 ± 0.0294
ACCACGCA	0.24 ± 0.0201
CGTGTGTA	0.296 ± 0.0261
GTATCGAA	0.199 ± 0.0103

Sequence	binding signal [E-score]
CCTCTCGA	0.17 ± 0.0627
GAGGTATA	0.18 ± 0.0163
ACACCGAT	0.473 ± 0.00479
ACCCCCCC	0.31 ± 0.0449
CGCAATAC	0.276 ± 0.0226
ATTCACAC	0.348 ± 0.0127
CTAGTGTC	0.4067 ± 0.00058
CGGGATCA	0.269 ± 0.00773
ACCCCTTC	0.2425 ± 0.00198
CACGCTAC	0.242 ± 0.0124
CTTGTGTC	0.168 ± 0.0605
AATCTGGT	0.159 ± 0.0527
CCCCTACC	0.237 ± 0.0383
CACCGGAC	0.315 ± 0.0498
ACCCCCTA	0.337 ± 0.0127
ACACCTTA	0.456 ± 0.00729
GTTCCGGA	0.175 ± 0.0199
ACACCTGT	0.46033 ± 0.000212
CTTTACCC	0.171 ± 0.0198
CAGCACAC	0.269 ± 0.0132
CACGACCC	0.32 ± 0.0093
ACACTCAG	0.387 ± 0.00387
ACATACAC	0.421 ± 0.012
CCGTGTGA	0.299 ± 0.0309
AGGCTACC	0.187 ± 0.00757

Sequence	binding signal [E-score]
AGGTGCTC	0.158 ± 0.0126
GGTGTTTA	0.4563 ± 0.00286
CTCGTACA	0.17 ± 0.0125
GCGATCCC	0.182 ± 0.0137
AAACACCA	0.454 ± 0.0052
ACTGTGCA	0.195 ± 0.0266
GAGGTGCA	0.192 ± 0.0287
CAACCGTG	0.187 ± 0.0215
CCCTAGTA	0.18 ± 0.00712
CCCGGATA	0.164 ± 0.0511
ATTGTGTC	0.219 ± 0.0744
ACACCGGC	0.481 ± 0.00281
ACACCACA	0.485 ± 0.000106
CCTGTGTC	0.229 ± 0.0614
CGGGGTAG	0.221 ± 0.00415
CACCCAAG	0.366 ± 0.00569
CGTGACTC	0.207 ± 0.00528
GCTACACC	0.473 ± 0.00658
TCAATACA	0.212 ± 0.0334
CCCGATGA	0.16 ± 0.00231
ACGCGGTG	0.334 ± 0.012
ACCCGGAT	0.301 ± 0.0466
CGAGTGTC	0.415 ± 0.00743
CGAATCCG	0.166 ± 0.0303
ACCGAATA	0.155 ± 0.00809

Sequence	binding signal [E-score]
GAAGCACC	0.238 ± 0.00424
CTGACACA	0.297 ± 0.0288
GGGTTTTA	0.163 ± 0.0227
AGGGAGTA	0.178 ± 0.0384
TACACTCA	0.402 ± 0.0151
CACCGGTC	0.21 ± 0.00979
CACCTGTC	0.224 ± 0.0498
AAGCTACA	0.178 ± 0.0271
ACGCCACC	0.194 ± 0.00825
GAGTGTTA	0.407 ± 0.0179
ACTCTCCC	0.163 ± 0.0151
CCGACCAG	0.161 ± 0.0337
GTTAAGGA	0.163 ± 0.00211
AACAAGGG	0.177 ± 0.0185
ACGTGTAA	0.413 ± 0.0225
GGGGGATA	0.2 ± 0.0198
CGGGGATA	0.202 ± 0.00822
CGTGTAGC	0.416 ± 0.0198
AACACCGT	0.4669 ± 0.00366
ATACTCCC	0.162 ± 0.0435
ACGGAACA	0.212 ± 0.00638
AACCCCAC	0.222 ± 0.0452
ACTCCTGA	0.206 ± 0.00412
GACACCTC	0.4825 ± 0.00161
CCCTTGTA	0.2081 ± 0.00151

Sequence	binding signal [E-score]
GGACACGA	0.356 ± 0.0172
AAACACGG	0.3488 ± 0.00234
ACCCTCTC	0.164 ± 0.0166
CCCTACTC	0.19 ± 0.0302
ACCCAGCG	0.168 ± 0.00443
ATGGACAC	0.419 ± 0.00799
CCACTCCA	0.152 ± 0.00234
ATACCCCC	0.364 ± 0.0151
CCGGTGCA	0.203 ± 0.0164
CACCCTAG	0.3472 ± 0.00144
GTTGTGTA	0.255 ± 0.0169
GGCGTGTA	0.4378 ± 0.00204
AACAGGGG	0.17 ± 0.00571
GCAGGGTA	0.162 ± 0.00253
AAGACACG	0.35 ± 0.00553
ACTCCCAG	0.262 ± 0.038
AGGAGTAT	0.168 ± 0.0487
ACCCAACA	0.251 ± 0.0117
ACTAAAAC	0.168 ± 0.0313
AGACCCCA	0.175 ± 0.0169
ACCCCGCT	0.209 ± 0.0248
ACGCGGGC	0.164 ± 0.0117
CGATACTC	0.211 ± 0.00408
CTCCCCCA	0.176 ± 0.0255
CCCCACTC	0.18 ± 0.00661

Sequence	binding signal [E-score]
CCGTGGTA	0.166 ± 0.0401
ACACTGGG	0.412 ± 0.0164
AACCCAGA	0.214 ± 0.0243
CGGACACC	0.48 ± 0.00522
ATCCACAG	0.185 ± 0.0127
GTGTCCCA	0.442 ± 0.019
AAGTGTTA	0.393 ± 0.0449
CTGGAGTC	0.1843 ± 0.00156
GAAGATAC	0.16 ± 0.0546
GTAGTGAC	0.26 ± 0.0183
ACTTCTTA	0.183 ± 0.0236
GGTGGGTA	0.165 ± 0.0261
AGGGATCG	0.216 ± 0.00653
CACGAAAC	0.152 ± 0.0288
CAGATACA	0.313 ± 0.0113
ATCTGACA	0.275 ± 0.0351
GGAGTGTA	0.417 ± 0.0148
CGACACAA	0.201 ± 0.104
CGAGTGGA	0.166 ± 0.0322
TAGAGTCA	0.196 ± 0.0118
CCCCAAGC	0.228 ± 0.0222
TGTGCACA	0.21 ± 0.0348
CGTGTGCA	0.202 ± 0.0212
AGAACACC	0.459 ± 0.00494
CGGGAGTA	0.26 ± 0.0317

Sequence	binding signal [E-score]
GTGGGTCA	0.166 ± 0.0309
ACCCCGCA	0.259 ± 0.0114
GCGGATAA	0.162 ± 0.0348
CAATAGGG	0.2 ± 0.0026
CCCACACC	0.39 ± 0.0401
AACACGAG	0.361 ± 0.00448
ACCAAACA	0.244 ± 0.0473
ACACGTAC	0.353 ± 0.00478
CGAGTACG	0.19 ± 0.0193
ACACGCGT	0.402 ± 0.0109
ACACGTGT	0.4552 ± 0.00158
ACCACGGA	0.178 ± 0.0145
ATCGTGTG	0.229 ± 0.0199
CCTGTGTA	0.192 ± 0.0408
AACACTGG	0.37323 ± 0.000191
GGGTAGTA	0.161 ± 0.0206
CCGGGTAA	0.177 ± 0.0166
GTGTCTAA	0.394 ± 0.0134
CACGCACG	0.304
AGTGTGCA	0.185 ± 0.00583
CACGAACG	0.207 ± 0.0299
CACTTAGC	0.179 ± 0.029
ATTTACAC	0.451 ± 0.0245
AGGGTGCA	0.265 ± 0.0337
GGAGAATA	0.193 ± 0.0325
